Experimental findings from PubChem BioAssay (NCATS) are described below.

Records with an inconclusive call do not appear. Calls of active or inactive are those of the source. Calls follow the shape of the dose curve; as a rule, active = well fitted curve in the direction sought with a large enough effect; inconclusive = small, poorly fitted or top-dose-only effect, or another doubt; inactive = no such curve, though single readings can be large; an effect the other way counts as inactive or inconclusive.

The target in experiment [1] is Glutathione peroxidase 1 (Homo sapiens) (UniProt P07203). Put plainly: Primary qHTS Assay for Inhibitors of Recombinant Selenoprotein Glutathione Peroxidase 1 (GPX1) (AID 1845191). Also: nearly all actives have a fitted effect of over 65% in size. Conditions: recombinant GPX1, GR-coupled NADPH fluorescence, 15 min; series mostly up to 48.8 µM. An outline of the steps:
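10 nM GPX1 + cpd, 30 min RT; start w/ 1 mM GSH, 0.5 mM cumene hydroperoxide, 0.5 mM NADPH, 100 nM GR, 0.01% BSA; buffer 50 mM Tris-HCl pH 7.5, 2 mM EDTA, 150 mM NaCl; Fl 340/450, 0 & 15 min.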
On the technique in general: qHTS replaces the single test concentration by a dilution series.

The target in experiment [2] is Phospholipid hydroperoxide glutathione peroxidase GPX4 (Homo sapiens) (UniProt P36969). Put plainly: Primary qHTS Assay for Inhibitors of Recombinant Selenoprotein Glutathione Peroxidase 4 (GPX4) (AID 1845192). Also: nearly all actives have a fitted effect of over 65% in size. Conditions: recombinant GPX4, GR-coupled NADPH fluorescence, 15 min; series mostly up to 50 µM. An outline of the steps: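 NADPH consumption, followed by fluorescence at 340/450 nm between 0 and 15 min, reports GPX4 activity via coupled glutathione reductase (100 nM). Enzyme 200 nM was pre-exposed to compound 30 min; 0.5 mM cumene hydroperoxide and 1 mM GSH served as substrates.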

Experiment [3] is described as follows: Quantitative High-Throughput drug screen in 47 multiple myeloma cell lines against the NCATS MIPE library collection: FR4_PLB cell viability assay (AID 1918924; also: nearly all actives have a fitted effect of over 35% in size; also: potency is read from the fitted curve at half-maximal effect). The note with it: FR4_PLB myeloma cells viability, CellTiter-Glo ATP, 48 h; series mostly up to 45.8 µM. An outline of the steps:
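Luminescent ATP measurement with CellTiter-Glo gives viability, scaled between DMSO-only wells (100%) and media-only wells (0%). Cells, 500 per well, faced library compounds for 48 hours at 37C.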
A general note: Cellular ATP, detected with luciferase, serves as a proxy for viable cell number.

The nature of experiment [4]: Quantitative High-Throughput drug screen in 47 multiple myeloma cell lines against the NCATS MIPE library collection: Delta47_JCRB cell viability assay (AID 1918925; also: nearly all actives have a fitted effect of over 45% in size; also: potency is read from the fitted curve at half-maximal effect). Conditions: Delta47 myeloma viability, CellTiter-Glo ATP, 48 h; series mostly up to 45.8 µM. A digest of the protocol:
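Viability readout: CellTiter-Glo luminescence following 5 min room-temperature incubation with reagent. Prior exposure: 48 h, 37C, humidified 5% CO2, 500 cells per well.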

Sequence of Glutathione peroxidase 1 (Homo sapiens) (P07203 whole entry, looked up): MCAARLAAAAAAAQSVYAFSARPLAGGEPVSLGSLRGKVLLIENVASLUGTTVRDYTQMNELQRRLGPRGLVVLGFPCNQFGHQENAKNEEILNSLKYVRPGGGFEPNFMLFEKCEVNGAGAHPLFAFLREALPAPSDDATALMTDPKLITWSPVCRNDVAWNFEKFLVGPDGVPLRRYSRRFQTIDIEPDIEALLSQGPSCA
Sequence of Phospholipid hydroperoxide glutathione peroxidase GPX4 (Homo sapiens) (P36969 whole entry, looked up): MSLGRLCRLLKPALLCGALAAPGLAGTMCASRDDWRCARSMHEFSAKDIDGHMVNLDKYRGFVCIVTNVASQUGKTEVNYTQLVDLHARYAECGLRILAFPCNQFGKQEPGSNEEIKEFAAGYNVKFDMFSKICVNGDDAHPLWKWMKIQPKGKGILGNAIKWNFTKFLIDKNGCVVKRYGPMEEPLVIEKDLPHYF

Take `CC(C)C(C)C=CC(C)C1CCC2C3=CC=C4CC(O)CCC4(C)C3CCC21C` (centres undefined): the Potency entry in experiment [1], in experiment [2] and in experiment [3] was “inactive” throughout.

For the molecule `CC1(C)Cc2c(sc(NC(=S)NC(=O)c3ccccc3)c2C(=O)O)CO1`, the Potency entry in experiment [1] and in experiment [3] was “inactive” each time.

Take `CC[C@@]1(O)C[C@H](O[C@H]2C[C@H](N(C)C)[C@H](O[C@H]3C[C@H](O)[C@H](O[C@H]4CCC(=O)[C@H](C)O4)[C@H](C)O3)[C@H](C)O2)c2c(cc3c(c2O)C(=O)c2c(O)cccc2C3=O)[C@@H]1C(=O)OC`: in experiment [1], the Potency result is “inactive”. Also, the figures for the Potency in experiment [3] and in experiment [4] were 0.332 µM (active) and 0.0662 µM (active), respectively.

Turning to `Cc1ccc(C(=O)Nc2cccc(C(F)(F)F)c2)cc1Nc1nc(-c2cccnc2)nc2c1cnn2C`, the Potency result in experiment [1] and in experiment [2] was “inactive” each time. Further, the Potency in experiment [3] was 9.35 µM (active); in experiment [4] it was 5.26 µM (active).

In the case of `Oc1ccc(C2=Cc3ccc(O)cc3OC2)cc1`, the Potency result in experiment [1] and in experiment [2] was “inactive” in each case. The Potency was 1.32 µM (active) in experiment [3] and 0.833 µM (active) in experiment [4].

As for `O=C1C[C@@H](c2ccc(O)cc2)Oc2cc(O)cc(O)c21`, the Potency result in experiment [1], in experiment [3] and in experiment [4] was “inactive” each time.

On to `COc1ccc(-c2coc3cc(O)cc(O)c3c2=O)cc1`, for which the Potency result in experiment [1], in experiment [2], in experiment [3] and in experiment [4] was “inactive” each time.

In the case of `CO[C@@H](C(=O)N1Cc2[nH]nc(NC(=O)c3ccc(N4CCN(C)CC4)cc3)c2C1)c1ccccc1`, the Potency result in experiment [1] and in experiment [2] was “inactive” throughout. Further, the Potency in experiment [3] was 23.5 µM (active); in experiment [4], 6.62 µM (active).

With `CN1C[C@H]2c3ccccc3Oc3ccc(Cl)cc3[C@@H]2C1`, the Potency entry in experiment [1], in experiment [2], in experiment [3] and in experiment [4] was “inactive” in each case.

As to `C[C@H](NC(=O)c1sccc1OCc1ccc(Cl)cc1)c1ccccc1`, the Potency entry in experiment [1] and in experiment [2] was “inactive” each time. Further, in experiment [4], the Potency was 20.9 µM (active).
